Source: PubChem (National Center for Advancing Translational Sciences (NCATS))
Hits are enriched below; roughly 0.88% of the tested compounds scored in any of these assays.
RGS4 inhibitor: blocks human RGS4-accelerated GTP hydrolysis | Transcreener GDP fluorescence polarization, RGS4-accelerated GTP hydrolysis | Potency, µM (titrated, usually from 114 µM), without a hit: at the highest dose activity change, negative = inhibition, usual class: inhibitors | actives 0.039% (n = 390,000) | AID 504845; active = well fitted curve in the direction sought with a large enough effect; inconclusive = small, poorly fitted or top-dose-only effect, or another doubt; inactive = no such curve, though single readings can be large; an effect the other way counts as inactive or inconclusive; note: potency is the fitted concentration of half-maximal effect; % is set by controls: 0 for no effect and ±100 for the full control effect; nearly all actives have a fitted effect of over 75% in size
Target sequence (P49798 whole entry, looked up): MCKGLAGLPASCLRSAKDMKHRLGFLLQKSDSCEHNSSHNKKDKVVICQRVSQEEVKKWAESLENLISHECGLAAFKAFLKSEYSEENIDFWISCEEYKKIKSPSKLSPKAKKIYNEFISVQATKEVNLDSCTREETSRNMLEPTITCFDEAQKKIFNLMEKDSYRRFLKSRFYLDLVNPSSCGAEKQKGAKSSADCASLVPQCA
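MLSMR compounds (23 nl, pin-transferred) preincubated 10 min at room temperature with a 500nM (2x) first reagent, then RGS4 at 900nM (2x) plus Transcreener GDP mix added; fluorescence polarization (620/688 nm) read before and after 90 min at 30 °C.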
CtBP-E1A inh: inhibitors of CtBP/E1A interaction; actives 0.49% (n = 340,000); activity change, % (test concentration not listed); AlphaScreen GST-E1A/His-CtBP binding, 1536-well; hits give low values; AID 651724; note: % is set by controls: 0 for no effect and ±100 for the full control effect
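AlphaScreen with 125 nM GST-E1A and 125 nM His-CtBP (5X stocks) in Tris pH 8.0, 300 mM NaCl, BSA, Tween 20, TCEP. Compounds preincubated 2 h at 37 deg C, then glutathione donor/nickel acceptor beads added for 1 h at 37 deg C in dark.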
Six1-Eya2 inh: blocks human Six1 binding to Eya2; activity change, % (concentration not given with the values); Q15475+O00167; actives 0.56% (n = 360,000); AlphaScreen GST-Six1/His-Eya2 binding, biochemical; hits give low values; AID 651725; note: % is set by controls: 0 for no effect and ±100 for the full control effect
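Compounds are tested against tagged Six1 and Eya2 proteins bridged by glutathione donor and nickel acceptor beads; after a one-hour incubation at 37 °C without light, AlphaScreen emission is recorded.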
Akt phos inh: inhibitors of Akt phosphorylation. actives 0.32% (n = 360,000). Neuro2A IGF-stimulated pAkt S473 HTRF, 20 min; hits give low values. activity change, % for hits at 50 µM; in the data active = activity change below about -80%; inconclusive = mostly about -51% to -80%; note: % is set by controls: 0 for no effect and ±100 for the full control effect
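Single-point screen (50 µM final compound) in Neuro2A cells stimulated 20 min with 6 nM IGF at 37 deg C. After lysis, Ser473-phosphorylated Akt read by HTRF (ex 330 nm, em 615/665 nm) as the 665/615 ratio.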
GRP78 ERSR act: ER stress response induction in glioma | U87-MG GRP78 promoter luciferase reporter, 16 h | Potency, µM, inactives show at the top dose activation, usual class: activators | actives 0.02% (n = 420,000); active = well fitted curve in the direction sought with a large enough effect; inconclusive = small, poorly fitted or top-dose-only effect, or another doubt; inactive = no such curve, though single readings can be large; an effect the other way counts as inactive or inconclusive; note: potency is the fitted concentration of half-maximal effect; series mostly up to about 76 µM; % of control where 0% means no effect; nearly all actives have a fitted effect of over 35% in size
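Stably transfected U87-MG glioma cells carrying a GRP78-based luciferase sensor; 16 h compound incubation. Luminescence end-point read 10 min after Bright-Glo addition at room temperature.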
* marks the source's active call; other numbers are inactive results; i = inactive; u = inconclusive; x = not tested or not shown; ! = not confirmed by another sample; [ ] = dose if it differs, or a comment. Cut-off read from the data, not from the text of the source, unless noted: active = activity change below about -65%; inconclusive = mostly about -30% to -63%; inactive = weaker than that.

SMILES	RGS4 inhibitor	CtBP-E1A inh	Six1-Eya2 inh	Akt phos inh	GRP78 ERSR act
COc1ccc(CNC(=O)c2ccc(NC(=O)C3CCCO3)cc2)cc1 (stereo not given)	1%	4	3	-105%*	0%
COC(=O)CN(c1ccc(C)c(Cl)c1)S(C)(=O)=O	11%	1	6	-90%*	12%
O=C(CCc1ccc(O)cc1)c1c(O)cc(O)cc1O	19µM*!	-15	-7	i	3%
O=C(C1=C(O)C(=O)N(CCc2ccccc2)C1c1cccnc1)c1ccco1 (stereo not given)	11%	1	2	i	-2%
COc1ccc(NC(=O)COc2cccc3c2CCN(Cc2cccnc2)C3=O)c(OC)c1	-30%	-82*	-75*	i	-3%
C=C1CSc2nc(=O)c3c4c(sc3n21)CCCC4	-11%	u	u	i	-3%
COc1ccc(C(NC(C)=O)c2cc(Cl)c3cccnc3c2O)cc1 (stereo not given)	21%	-93*	-83*	i	-3%
Oc1ccc(/C=N/NC(=S)Nc2cccnc2)c(O)c1	-36%	-82*	-90*	i	-1%
CC(=O)c1c(C)[nH]c2ccc(OCC(O)CNCCc3ccccc3)cc12 (stereo not given)	x	x	x	x	-1%
Fc1cccc(F)c1/C=N/NC(=S)Nc1cccnc1	-32%	-4	-2	i	7%
O=[N+]([O-])c1ccc(Sc2cccc3cccnc23)c([N+](=O)[O-])c1	-45%	-98*	-94*	i	-3%
Cc1nc2ccccn2c1-c1csc(Nc2cccc(C(=O)O)c2)n1	-22%[56.9 µM]	-71*	u	i	-2%
CCCCN(C)C(=O)c1ccc(Nc2nc(C(N)COCc3ccccc3)cs2)nc1 (stereo not given)	x	u	u	i	-1%
COc1ccc(CNC(=O)C(C#N)c2nc3ccccc3nc2N2CCCC2)cc1 (stereo not given)	6%	-18	-8	-84%*	-2%
CC(C)c1ccc(C2NC(C(=O)O)CS2)cc1 (stereo not given)	-8%	-1	0	-105%*	-2%
CCCn1cnc2c1c(=O)n(CCCCC(C)=O)c(=O)n2C	24µM*!	x	x	x	-2%
COc1ccc2c(c1)-c1nc(-n3ncc(C(=O)N(C)C(C)c4ccon4)c3C3CC3)ncc1CC2 (stereo not given)	x	x	x	x	-3%
COc1ccc(CN2CCCC(n3cc(C(=O)NC4CCCC4)nn3)C2)c2ccccc12 (stereo not given)	x	x	x	x	-3%
CCCCC(=O)NC(c1ccc(OC)cc1)c1ccc2cccnc2c1O (stereo not given)	x	18	-7	i	-5%
CC(CSC(=O)c1ccccc1)C(=O)N1CC(Sc2ccccc2)CC1C(=O)O (stereo not given)	x	x	x	x	-3%
NC(=O)N=Nc1c(O)[nH]c2ccc([N+](=O)[O-])cc12	-1%	-72*	u	i	-2%
Cc1cc(C=O)cc(C)c1[N+](=O)[O-]	x	x	x	x	-1%
O=C(O)c1cc2ccccc2cn1	24%	-84*	-80*	i	0%
COc1cccc(/C=N/NC(=O)C(=O)Nc2ccccc2OC(F)(F)C(F)F)c1O	-11%	-73*	-86*	i	-5%
Cc1ccc(C(=O)NCCN(C)C)cc1C	-4%	8	3	-107%*	-2%
SMILES	RGS4 inhibitor	CtBP-E1A inh	Six1-Eya2 inh	Akt phos inh	GRP78 ERSR act
CCOC(=O)c1nnn(CC(=O)N2N=C(c3ccccc3)CC2c2ccccc2)c1C(=O)OCC (stereo not given)	25%	-4	2	-83%*	-6%
COc1ccc(OC)c(-c2cc(Cl)c3c(c2)CC(CNC(=O)[C@@H]2CCCN2C(C)=O)O3)c1 (stereo not given in full)	x	x	x	x	-3%
COc1ccccc1-c1ccc(C(=O)NCCN2CCOCC2)c(N2CCN(c3ccccc3F)CC2)n1	x	x	x	x	-5%
Cc1cccc(C(=O)N2CCOc3ccc(CN(C)Cc4cc(C5CC5)n[nH]4)cc3C2)n1	x	x	x	x	-5%
O=C(NCCc1nnc2n1CCN(Cc1ccc3c(c1)CCO3)CC2)c1ccco1	x	x	x	x	-8%
Cc1cc(Cl)ccc1OCC(=O)Nc1cccc(-c2nc3ccccc3o2)c1	x	x	x	x	-1%
Cc1cccc(CNC(=O)c2cnn(-c3nccc(-c4cc5ccccc5o4)n3)c2C2CC2)n1	x	x	x	x	-2%
COc1ccccc1NC(=O)CSc1ccc2nnc(-c3cccnc3)n2n1	-12%	-77*	-70*	i	-2%
CC(C)COc1ccc(CC(=O)NO)cc1	x	x	x	x	-2%
CNCCCOc1ccc2c(c1)CCC2	0%	1	4	i	-4%
Cn1cc(C(=O)c2ccc(Cl)cc2Cl)cc1C(=O)N/N=C(\N)COc1ccccc1	17%	-13	4	-109%*	-8%
CCCCSc1nnc(-c2ccc(C)cc2)n1C	-43%	9	5	-113%*	-5%
CCOC(=O)c1c(C)nc2sc3c(=O)n(-c4ccc(C)cc4)cnc3c2c1-c1ccc(OC)cc1	16%	5	7	-110%*	-3%
COC(=O)[C@@H]1CCCN1C(=O)c1c(OC)cc(=O)n2c1CCN(Cc1ccc(C)o1)CC2	x	x	x	x	1%
Cc1ccc(OCC(=O)N/N=C/c2cccc3cccnc23)cc1	1%	-90*	-77*	i	-4%
O=C(NN=Cc1ccccc1O)C1CC1	6%	u	u	i	-3%
O=C(O[C@H]1[C@H](Cc2ccccc2)NS(=O)(=O)[C@H]2CC3C=C[C@]12O3)c1ccc(Br)cc1	x	x	x	x	-4%
CN(C)c1ccc(CNC(=O)C2Cc3c(-c4ccccc4Oc4ccccc4)ccnc3O2)cc1 (stereo not given)	x	u	-66*	i	-4%
COc1ccc(C2Nc3ccccc3C(=O)N2c2cccc3ccccc23)cc1COc1c(C)cccc1C (stereo not given)	4%	x	x	x	3%
O=C(NCc1cccc(Cl)c1)c1cnccn1	-11%	5	1	-86%*	-3%
Cc1ccc2c(c1)c1n[nH]c(=S)nc1n2CCc1ccccc1	-18%	x	0	i	-1%
CC(C)=CNNC(=O)c1ccc(O)cc1	x	x	x	x	5%
CCn1c(=O)n(CC)c2cc(S(=O)(=O)Nc3ccccc3C)c(C)cc21	-20%	-6	2	-89%*	-3%
CC(C)[C@H](NC(=O)c1ccccc1Cl)C(=O)Nc1nc(-c2ccccn2)cs1	-8%	-83*	-80*	i	-5%
Nc1ccc(S(=O)(=O)Nc2nccc(/C=C/c3ccc(Cl)cc3)n2)cc1	-11%	-76*	u	i	1%
